Experimental data taken from the supplement of paper PMC12350171.
Structures can show the parent of a compound that is named as a salt.

Experiments:
Conditions in all cases: 20 µM
[1] = test system: P. vulgatus RND KO; experiment: growth AUC normalised to DMSO control (median) (fraction of control); higher = less growth inhibition, active = hit call of the paper
Procedure, shortened: (§1)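 Area under the growth curve, calculated by the trapezoidal rule up to entry into stationary phase, was normalised to vehicle wells on the same plate. Strains had been passaged twice overnight without oxygen and then grown in mGAM in 96-well plates from OD578 0.01, each with an approved-drug library compound at 20 μM in 1% DMSO. OD578 was read hourly over 24 h in an anaerobic incubator, and the median of three biological replicates is given.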

[2] = test system: P. vulgatus WT; experiment: as above
Procedure, shortened: as §1

[3] = test system: S. enterica typhimurium WT; experiment: as above
Procedure, shortened: as §1

[4] = test system: S. enterica typhimurium tolC KO; experiment: as above
Procedure, shortened: as §1

[5] = test system: Haemophilus parainfluenzae; experiment: growth AUC normalised to DMSO control (fraction of control); higher = less growth inhibition, active = hit call of the paper
Procedure, shortened: (§2)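 Hemin and NAD were added to the medium for Haemophilus parainfluenzae. All pathogens, after two anaerobic passages, were inoculated at a starting OD578 of 0.01 into pre-reduced mGAM plates with 20 μM compound and 1% DMSO under breathable seals, and OD578 was read hourly for 24 h in three biological replicates. AUC of each growth curve was obtained with the trapezoidal rule up to the exponential-to-stationary transition and normalised to DMSO controls from the same plate.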

[6] = test system: Salmonella enterica typhimurium; experiment: as above
Procedure, shortened: as §2

[7] = test system: Shigella flexneri; experiment: as above
Procedure, shortened: as §2

[8] = test system: Vibrio cholerae; experiment: as above
Procedure, shortened: as §2

[9] = test system: Yersinia pseudotuberculosis; experiment: as above
Procedure, shortened: as §2

Measured: growth AUC normalised to DMSO control
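Wherever growth AUC normalised to DMSO control (median) is given: active when median AUC fell below 0.1.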

C[C@]12CC[C@@H]3c4ccc(OC(=O)N(CCCl)CCCl)cc4CC[C@H]3[C@@H]1CC[C@@H]2O [Estramustine]
inactive: [1] 0.982 | [2] 0.984 | [3] 1 | [4] 0.968

C[N+]1([O-])[C@@H]2C[C@@H](OC(=O)[C@H](CO)c3ccccc3)C[C@H]1[C@@H]1O[C@@H]12 (stereo not given in full) [Scopolamin-N-oxide hydrobromide]
inactive: [5] 0.991 | [6] 0.992 | [7] 1.02 | [8] 1.07 | [9] 1.01 | [1] 1.04 | [2] 1.02 | [3] 1.02 | [4] 1.01

c1ccc2c(c1)Nc1ccccc1S2 [Phenothiazine]
inactive: [1] 1.01 | [2] 1.01 | [3] 0.972 | [4] 0.945

O=C(O[C@H]1C[N+]2(CCCOc3ccccc3)CCC1CC2)C(O)(c1cccs1)c1cccs1 [Aclidinium bromide]
inactive: [1] 1 | [2] 1 | [3] 1.01 | [4] 1

CCC(=O)O[C@@](Cc1ccccc1)(c1ccccc1)[C@@H](C)CN(C)C [Levopropoxyphene napsylate]
inactive: [5] 1 | [6] 0.999 | [7] 1.04 | [8] 1 | [9] 1.02 | [1] 1.03 | [2] 1.05 | [3] 1 | [4] 0.995

C[C@]12C=CC(=O)C=C1CC[C@@H]1[C@@H]2CC[C@@]2(C)[C@H]1CC[C@]2(C)O [Methandrostenolone]
inactive: [1] 0.996 | [2] 0.998 | [3] 1.01 | [4] 0.982

Nc1nc(N)nc(NC2CC2)n1 [Cyromazine]
inactive: [1] 0.998 | [2] 1.01 | [3] 1 | [4] 0.988

CC(C)C[C@H](CN)CC(=O)O [Pregabalin]
inactive: [1] 0.971 | [2] 0.976 | [3] 0.991 | [4] 0.989

NC(=O)CN1CC(O)CC1=O (stereo not given) [Oxiracetam]
inactive: [1] 1.02 | [2] 1.03 | [3] 1 | [4] 0.955

CC(N)C(O)c1ccccc1 (stereo not given) [Phenylpropanolamine hydrochloride]
inactive: [5] 1.07 | [7] 1.03 | [8] 1.01 | [9] 0.972 | [1] 1.03 | [2] 1.02 | [3] 1.01 | [4] 1.01

CC[C@@H](C(=O)[C@@H](C)[C@@H](O)[C@H](C)[C@@H]1O[C@@H]([C@@H](CC)C(=O)O)CC[C@@H]1C)[C@H]1O[C@]2(C=C[C@@H](O)[C@]3(CC[C@@](C)([C@H]4CC[C@](O)(CC)[C@H](C)O4)O3)O2)[C@H](C)C[C@@H]1C [Salinomycin sodium]
inactive: [3] 1.01 | [4] 0.781
active: [1] 0.00978 | [2] 0.00987

C=C[C@H]1CN2CC[C@H]1C[C@H]2[C@H](OC(=O)OCC)c1ccnc2ccc(OC)cc12 [Quinine ethyl carbonate]
inactive: [1] 1.01 | [2] 1 | [3] 0.996 | [4] 0.969

OC(c1ccccc1)(c1ccccc1)C1CCNCC1 [Azacyclonol]
inactive: [5] 0.982 | [6] 0.999 | [7] 0.988 | [8] 0.967 | [9] 1 | [1] 1 | [2] 1.03 | [3] 1.01 | [4] 0.99

NC(=O)OCCCc1ccccc1 [Phenprobamate]
inactive: [1] 1.01 | [2] 1.02 | [3] 0.989 | [4] 0.991

C[C@]12C/C(=C/O)C(=O)C[C@@H]1CC[C@@H]1[C@@H]2CC[C@@]2(C)[C@H]1CC[C@]2(C)O [Oxymetholone]
inactive: [1] 0.918 | [2] 1 | [3] 1.01 | [4] 0.956

C#C[C@]1(O)C=C[C@H]2[C@@H]3CCC4=CC(=O)CC[C@@H]4[C@H]3CC[C@@]21CC [Gestodene]
inactive: [1] 0.978 | [2] 0.978 | [3] 0.997 | [4] 0.995

COC[C@@H](NC(C)=O)C(=O)NCc1ccccc1 [Lacosamide]
inactive: [1] 0.998 | [2] 1 | [3] 0.987 | [4] 1

COc1cc2c(c(OC)c1OC)-c1ccc(OC)c(=O)cc1[C@@H](NC(C)=O)CC2 [Colchicine]
inactive: [5] 0.981 | [6] 0.988 | [7] 0.964 | [8] 0.98 | [9] 0.977 | [1] 0.988 | [2] 0.986 | [3] 1 | [4] 1.01

N#Cc1nn(-c2c(Cl)cc(C(F)(F)F)cc2Cl)c(N)c1[S+]([O-])C(F)(F)F (stereo not given) [Fipronil]
inactive: [1] 0.985 | [2] 0.906 | [3] 1.01 | [4] 0.903

CN(C)[C@@H]1C(=O)C(C(N)=O)=C(O)[C@@]2(O)C(=O)C3=C(O)c4c(O)cccc4[C@@](C)(O)[C@H]3C[C@@H]12 [Tetracycline hydrochloride]
active: [5] 0.0479 | [6] 0.00376 | [7] 0.0389 | [8] 0.0365 | [9] 0.0501 | [1] 0.0124 | [2] 0.013 | [3] 0.0084 | [4] 0.00234

CC(C)(C)NCC(O)c1ccccc1Cl (stereo not given) [Tulobuterol Hydrochloride]
inactive: [1] 1.01 | [2] 1 | [3] 0.995 | [4] 0.989

CCN(CC)CCOC(=O)C(O)(c1ccccc1)c1ccccc1 [Benactyzine hydrochloride]
inactive: [1] 0.979 | [2] 0.997 | [3] 1.01 | [4] 1

C[C@]12CC[C@H](O)CC1=CC[C@@H]1[C@@H]2CC[C@]2(C)C(=O)CC[C@@H]12 [Prasterone]
inactive: [1] 0.995 | [2] 0.994 | [3] 1.01 | [4] 0.942

O=C(CCCN1CCC2(CC1)C(=O)NCN2c1ccccc1)c1ccc(F)cc1 [Spiperone]
inactive: [5] 0.953 | [6] 0.978 | [7] 0.978 | [8] 0.917 | [9] 0.985 | [1] 0.98 | [2] 0.988 | [3] 0.995 | [4] 0.979

C=CC[C@]1(O)CC[C@H]2[C@@H]3CCC4=CCCC[C@@H]4[C@H]3CC[C@@]21C [Allylestrenol]
inactive: [1] 0.959 | [2] 0.925 | [3] 1.02 | [4] 1.01

NCC1(CC(=O)O)CCCCC1 [Gabapentin]
inactive: [5] 0.891 | [6] 1.01 | [7] 1.05 | [8] 1.03 | [9] 1.01 | [1] 1.04 | [2] 1.04 | [3] 1.01 | [4] 1.01

CC(=O)[C@H]1CC[C@H]2[C@@H]3CC[C@H]4C[C@H](O)CC[C@]4(C)[C@H]3C(=O)C[C@]12C [Alfaxalone]
inactive: [5] 1 | [6] 0.999 | [7] 0.973 | [8] 0.964 | [9] 1.01 | [1] 0.996 | [2] 0.996 | [3] 1 | [4] 0.911

Oc1ccc(Cl)cc1Cc1cc(Cl)ccc1O [Dichlorophen]
active: [4] 0.00799
inactive: [1] 0.641 | [2] 0.442 | [3] 0.915

CCC(COC(=O)c1cc(OC)c(OC)c(OC)c1)(c1ccccc1)N(C)C (stereo not given) [Trimebutine]
inactive: [1] 1 | [2] 1.01 | [3] 1 | [4] 0.936
